Shown are actives, neighbours in structure and some others; about 3.7% of the full set was active somewhere.
BH1578 lux ind = inducers of Vibrio cholerae quorum light production without autoinducers, primary screen, BH1578 luxS cqsA deficient, single point; V. cholerae BH1578 lux reporter, luminescence, 6 h; activation, % at 18.7 µM; hit rate 0.16% among 350,000; in the data active means activation mostly above about 9.7%, no sharp cut-off; inconclusive means no clear call, values can overlap the other calls; inactive means mostly below about 3.7%
BJeLR lethal = MLPCN primary cell-based screen for lethality selective to Ras in HRASV12 cells. BJeLR (HRASV12) viability, CellTiter-Glo ATP luminescence, 48 h. inhibition, % (no concentration beside the values). hit rate 0.17% among 300,000; in the data active means inhibition above about 50%; inconclusive means no clear call, values can overlap the other calls
BoNT F protease = BoNT/F light chain protease inhibitors, primary screen, biochemical, flow cytometry, MLPCN library | Botulinum neurotoxin type F light chain protease (Clostridium botulinum) | Multiplex microsphere protease cleavage assay | inhibition, % at 10 µM | hit rate 0.22% among 360,000 | AID 588497, 2011; in the data active means inhibition above about 35%, passing the limit was not always enough; inconclusive means no clear call, values can overlap the other calls; further: plate controls were buffer without enzyme for full effect and enzyme alone for no effect
BoNT-A LC inh2 = BoNT/A light chain protease inhibitors, primary screen, biochemical, flow cytometry, MLPCN library. Botulinum neurotoxin type A light chain protease (Clostridium botulinum A str. ATCC 3502). multiplex microsphere protease substrate cleavage. inhibition, % at 10 µM. hit rate 0.17% among 360,000. AID 588499, 2011; further: plate controls were buffer without enzyme for full effect and enzyme alone for no effect
Anthrax LF prot = Bacillus anthracis LF protease inhibitors, primary screen, biochemical, multiplex microsphere, MLPCN library. Lethal factor (Bacillus anthracis), P15917. multiplex microsphere protease cleavage assay. inhibition, % at 10 µM. hit rate 0.12% among 360,000. AID 588501, 2011; further: plate controls were buffer without enzyme for full effect and enzyme alone for no effect
Target sequence (P15917 whole entry, looked up): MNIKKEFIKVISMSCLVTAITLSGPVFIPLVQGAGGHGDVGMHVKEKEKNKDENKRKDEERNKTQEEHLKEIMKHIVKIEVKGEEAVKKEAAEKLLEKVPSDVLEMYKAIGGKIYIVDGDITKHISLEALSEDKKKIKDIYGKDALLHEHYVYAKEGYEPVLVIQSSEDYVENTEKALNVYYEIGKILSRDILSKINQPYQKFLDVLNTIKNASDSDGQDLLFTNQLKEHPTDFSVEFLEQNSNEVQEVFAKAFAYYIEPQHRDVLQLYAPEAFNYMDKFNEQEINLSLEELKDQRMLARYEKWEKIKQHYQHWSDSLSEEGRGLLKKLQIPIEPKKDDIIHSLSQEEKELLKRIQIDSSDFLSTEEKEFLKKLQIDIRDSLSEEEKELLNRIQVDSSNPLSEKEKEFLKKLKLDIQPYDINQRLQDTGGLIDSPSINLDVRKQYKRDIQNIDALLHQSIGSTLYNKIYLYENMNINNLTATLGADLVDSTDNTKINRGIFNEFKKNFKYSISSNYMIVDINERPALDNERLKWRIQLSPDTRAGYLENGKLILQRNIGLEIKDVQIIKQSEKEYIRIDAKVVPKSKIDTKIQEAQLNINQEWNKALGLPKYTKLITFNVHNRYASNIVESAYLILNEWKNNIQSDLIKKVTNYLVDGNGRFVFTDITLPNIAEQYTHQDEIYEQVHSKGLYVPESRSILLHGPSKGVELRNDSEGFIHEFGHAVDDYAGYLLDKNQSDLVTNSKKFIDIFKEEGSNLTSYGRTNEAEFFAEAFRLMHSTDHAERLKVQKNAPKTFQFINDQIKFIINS
Autofluor counter = counter-screen for toxin protease inhibitors: compound fluorescence | compound autofluorescence counterscreen, microsphere flow cytometry; stronger effect = higher value | fluorescence intensity (no concentration beside the values) | hit rate 3.1% among 360,000; in the data active means fluorescence intensity above about 16000; inconclusive means no clear call, values can overlap the other calls
Active calls of the source: *; i = inactive; ? = inconclusive; . = not tested or not shown. Unless noted, no stated cut-off is given here; in the data, active means inhibition above about 30%; inconclusive means no clear call, values can overlap the other calls; inactive means below that.

SMILES	BH1578 lux ind	BJeLR lethal	BoNT F protease	BoNT-A LC inh2	Anthrax LF prot	Autofluor counter
CC1(C(=O)NCc2ccco2)CCN1C(=O)C1(c2ccccc2)CC1 (stereo not given)	0.6	.	-10.2	-1.0	-0.2	3980
Cc1ccnc(NS(=O)(=O)c2ccc(Cl)nc2)c1	-0.3	5.5	-0.8	-1.0	1.8	5552
CC1=C(C(=O)OC(C)C)C(c2cccs2)N2C(=O)CCSC2=N1 (stereo not given)	i	-1.2	-7.7	-4.6	-1.9	25343*
Cc1nn(-c2ccc(F)cc2)c2sc(C(=O)N3CCCCCC3)cc12	i	-2.5	-4.4	1.6	0.3	3283
O=C(Cc1noc2ccccc12)Nc1ccc2ccccc2c1	i	-6.6	-1.4	0.6	-3.1	21952*
COc1cc(C2C(C#N)=C(N)Oc3cc(C)n(CCc4ccccc4)c(=O)c32)cc2c1OCO2 (stereo not given)	.	0.4	-17.5	0.2	1.1	2999
COc1ccc(C(=O)N(CN2CCCC2=O)c2ccccc2OC)cc1OC	i	-6.1	-2.2	-1.5	0.1	23117*
Clc1ccc(OCc2nc(-c3ccccn3)n[nH]2)cc1	i	-6.9	-1.2	0.4	-2.2	19968*
NC(c1cccc(F)c1)c1nc(-c2ccc(Cl)cc2)cs1 (stereo not given)	-0.4	.	-11.5	0.3	-1.2	3504
CC(C)CN(C(=O)COC(=O)CCSc1ccc(Cl)cc1)c1c(N)n(Cc2ccccc2)c(=O)[nH]c1=O	-0.8	.	-3.1	0.0	3.5	3910
CCOc1ccccc1N1CCN(Cc2ccc(Br)s2)CC1	-0.8	-4.8	-9.7	-0.3	-5.7	5915
COc1cc(OC)cc(-c2nc3cc(C)ccc3o2)c1	i	23.2	-2.3	-0.7	-9.7	22263*
Cn1c(=O)c2ncn(CC(=O)NCCOc3ccccc3)c2n(C)c1=O	-0.4	4.5	3.4	-0.8	-4.5	10311
O=C(CC1C[C@H](C(=O)N2CCOCC2)[C@@]2(CCC3CCCC3)c3[nH]c4ccccc4c3CCN2C1=O)NCc1ccco1 (stereo not given in full)	-0.5	.	-0.3	-0.1	-7.7	3598
CC1(C)CC(=O)C=C(c2ccc(-c3cnc4ccccc4c3)cc2)C1=O	-0.7	.	6.9	3.1	4.5	3611
COC(=O)c1sccc1-c1ccc(C(N)=O)o1	.	1.3	.	.	.	.
Cc1nn(CCOc2ccccc2)c(=O)n1-c1ccc(F)cc1	-0.2	7.1	1.4	1.3	-5.3	16122
COc1ccc(-n2c(CCc3ccccc3)nnc2SCC(=O)c2ccccc2)cc1	i	9.8	9.5	-0.1	-2.5	2037
Cc1ccc(Cn2nnc(C(=O)Nc3cccc(C)c3C)c2N)cc1	i	18.5	2.2	?	1.0	19408*
COc1ccc2c(c1)C1=NN(/C(C)=C\C(C)=O)C(c3ccccc3)C1CC2 (stereo not given)	i	-0.5	-4.2	3.0	5.8	21972*
COc1ccc2c(c1)NC(=O)CC(c1ccccc1)=N2	-6.2	-8.9	-1.5	-0.8	-5.2	23168*
CCOC(=O)C(=O)Nc1ccccc1C(=O)NC(C)C	-0.2	6.1	-0.4	0.2	-0.8	22964*
N#CC(C#N)=C1SC(=Nc2ccccc2)C(=Nc2ccccc2)N1c1ccccc1	i	.	-5.7	0.0	-6.7	3707
CC(C)(C)n1nnnc1C(c1cc2ccccc2o1)N1CCOCC1 (stereo not given)	.	.	4.5	0.0	-0.9	4263
CCCCOC(=O)CSc1n[nH]c(=O)[nH]c1=O	i	7.5	-1.5	-0.4	1.2	23897*
SMILES	BH1578 lux ind	BJeLR lethal	BoNT F protease	BoNT-A LC inh2	Anthrax LF prot	Autofluor counter
CCOC(=O)c1[nH]c2ccc(Cl)cc2c1NC(=O)c1nonc1C	i	1.2	-2.4	-1.6	-1.2	23712*
CC(=O)c1ccc(NC(=O)N2CCc3ccccc3C2)cc1	-0.5	105.1*	-6.4	-0.3	-5.6	4189
CCCn1nc([N+](=O)[O-])c(C(C#N)c2nc3ccccc3o2)c(Cl)c1=O (stereo not given)	-0.1	-1.4	-3.8	0.1	-2.6	2461
Cc1ccc(S(=O)(=O)Nc2ccc(S(=O)(=O)Nc3nccs3)cc2)cc1C	-0.4	.	-5.3	0.6	1.5	3831
CCOc1cc(C)nc(NCCc2ccc(OC)c(OC)c2)n1	i	-3.1	-8.5	-0.1	-1.5	10760
CC(=O)OCc1cc(-c2nn(C)c(=O)c3ccccc23)ccc1C	i	-2.2	-6.2	-0.6	1.1	4484
Cn1ccnc1Sc1nnnn1-c1ccccc1	-0.1	-2.2	-2.6	-1.0	-0.3	20712*
CC(C)c1ccc(NC(=O)Nc2nc(C(N)COCc3ccccc3)cs2)cc1 (stereo not given)	i	.	-23.1	-0.4	-5.3	3747
CCOC(=O)c1cnc(-n2cc(C)cn2)nc1NCc1ccc2c(c1)OCO2	2.7	-9.1	-2.4	?	-0.3	21542*
CC1(C)OC(=O)N(CC(=O)Nc2ccccc2)C1(C)O (stereo not given)	0.8	10.9	4.1	0.2	-1.5	2609
Cc1cc(-n2nnc3ccccc32)nc2ccccc12	i	0.2	-6.4	-2.6	0.2	17243*
C[C@@H]1CCCCO[C@H](CN(C)C(=O)Nc2ccc3c(c2)OCO3)[C@H](C)CN([C@@H](C)CO)C(=O)c2cc(NS(=O)(=O)c3ccc(Cl)cc3)ccc2O1	-0.4	.	5.8	-0.5	0.6	3848
c1csc(CNCCN2CCOCC2)c1	-0.6	-1.5	-0.3	0.5	-2.2	16263*
COC(=O)c1csc(-c2ccc(CO)o2)n1	.	.	2.9	-0.7	-3.2	6238
O=c1c([N+](=O)[O-])cccn1Cc1cccc(Br)c1	46.2*	1.4	27.5	0.0	-5.3	3533
COc1ccc(CN2C(=O)C(CC(=O)NCC3CCCCC3)CC(C(=O)N(C)C)=C2C)cc1 (stereo not given)	-0.2	.	1.0	0.0	0.9	3279
CCCc1nc2c3ccccc3ccn2c1CC(C)(C)C	.	.	-1.1	0.7	0.0	5715
Oc1ccc(Cl)cc1CNc1ccc(Br)cn1	-4.0	-0.6	-5.2	-3.1	-7.3	23615*
Cc1ccc(SCCNC(=O)/C=C/c2ccc([N+](=O)[O-])cc2)cc1	i	-4.8	-1.3	0.0	1.0	2329
CC1(Cc2ccc(C(F)(F)F)nc2)C(=O)Nc2cc(-c3ccccc3Cl)ccc21 (stereo not given)	i	.	6.2	-0.2	-3.0	3895
O=C(Nc1ccccc1)N1CCCC1	0.7	3.3	1.4	0.2	-2.0	23605*
CCn1c(SC/C=C/c2ccccc2)nnc1-c1cnccn1	i	0.7	-3.9	-0.8	-4.4	21032*
Cc1nn(CC(O)c2ccccc2)c(C)c1Br (stereo not given)	i	1.3	-0.4	-1.5	-0.4	21421*
Nn1c(SCC(=O)Nc2ccc3c(c2)OCO3)nnc1-c1cccc(Cl)c1	-0.2	.	4.2	0.1	-2.8	9039
CCn1nc(CCC(=O)O)c2ccccc2c1=O	i	3.8	3.1	2.7	-1.3	22340*

Screens: PubChem, several laboratories
